Data taken from PubChem BioAssay AID624329 (National Center for Advancing Translational Sciences (NCATS), 2012).
Inconclusive results are not listed. Calls of active or inactive are those of the source. Calls come from the whole dose curve; as a rule, active = well fitted curve in the direction sought with a large enough effect; inconclusive = small, poorly fitted or top-dose-only effect; inactive = flat fitted curve, though single readings scatter.

Experiment: Quantitative high throughput screen for delayed death inhibitors of the malarial parasite plastid: Hit Validation with 3D7 at 48 hr using Flow Cytometry
Details: P. falciparum 3D7 growth, flow cytometry SYBR/MitoTracker; fraction of growth remaining: at 50 µM (top of the series)
Description: The goal of this screen is to discover new antimalarial compounds that act by inhibiting the development of the apicoplast organelle in the malarial parasite Plasmodium falciparum. Some antibiotics, such as azithromycin and tetracycline, are known to interfere with the apicoplast translational machinery, and have a potent antimalarial effect. […] We developed a cell-based quantitative high throughput screen that leverages this "delayed death" phenotype to enrich for compounds that target the apicoplast. To detect small molecules that cause the delayed death phenotype, erythrocytes infected with firefly luciferase-expressing parasites were incubated with compounds for either one or two generations, corresponding to 48 and 96 hours, respectively. Growth inhibition was detected by a decrease in luciferase activity. Compounds that inhibited parasite growth in the second generation at least five-fold more potently than in the first generation were defined as delayed death inducing. These compounds were selected for confirmatory screening using a flow cytometry based assay. This hit validation assay used the 3D7 cell line and measured at 48 hours. NIH Molecular Libraries Probe Production Network [MLPCN] NIH Chemical Genomics Center [NCGC] MLPCN Grant: R21 NS059500 Assay Provider: David Fidock and Eric Ekland, Columbia University
Test compounds were diluted in 20 microliters of complete media (RPMI 1640 with 0.5% w/v Albumax (GIBCO), 24 mM sodium bicarbonate (Sigma) and 10 ug/mL gentamycin (Gibco)) in clear 384-well plates (Greiner). All liquid handling was conducted using a Bio Tek Precision 2000 pipetting system. Twenty microliters of infected erythrocytes, 0.2% parasitemia (for 48 hour time points) or 0.1% parasitemia (for 96 hour time points) were added to the compound dilutions (1% hematocrit, final concentration; 40 microliters, total culture volume). The assay plates were incubated for 48 hours, or 96 hours, at 37 masculine C in a humidified chamber (Billups- Rothenberg, Del Mar, CA, USA), gassed with 5%CO2/5%O2/ 90%N2. After one generation (48 hours), 5 microliters of culture were harvested and transferred to a second 384 well plate for fluorescent staining. Samples were stained with 30 microliters of 2 x SYBR Green I (Invitrogen) and 150nM MitoTracker Deep Red (Invitrogen) diluted in 0.9% NaCl, 0.2% dextrose (Baxter) supplemented with 2.5% Fetal Calf Serum (Gibco) (saline/FCS). Mature erythrocytes lack nuclei and mitochondria, therefore only parasitized erythrocytes retain the SYBR Green I and MitoTracker Deep Red. After 30 minutes at 37 masculine C, the stained cells were diluted in an additional 60 microliters of saline/FCS. The samples were harvested directly from the 384 well plate using a Hypercyt High Capacity Flow Platform (Intellicyt) paired with a C6 Flow Cytometer (Accuri). The flow cytometry files were analyzed using FlowJo software (FlowJo).
With `CO[C@@H]1[C@@H](OC2OC(C)C(OC3CC(C)(O)C(OC(=O)CC(C)C)C(C)O3)C(N(C)C)C2O)[C@@H](CC=O)C[C@@H](C)C(=O)/C=C\C2O[C@H]2C[C@@H](C)OC(=O)C[C@H]1OC(C)=O` (stereo partly drawn) the Potency was 2.95 µM (active).
For `CCCCOc1ccc(N2C(N)=NC(N)=NC23CCCCC3)cc1`, the Potency was 22.2 µM (active).
In the case of `CCCCN(CCCNC(=O)C1CCN(C(=O)c2cc3sccc3n2C)CC1)Cc1ccccc1`, the Potency is reported as 9.82 µM (active).
For `CCc1nc(SCC(=O)Nc2ccc(N(C)C)cc2)n[nH]1`, the Potency was 0.4 µM (active).
In the case of `CCCc1c(CC)c(=N)c2ccccc2n1C`, the Potency is reported as 6.48 µM (active).
With `Cc1ccc(CN2CCC(n3nccc3NC(=O)c3ccccc3C)CC2)o1` the fraction of growth remaining was 0.498 (active).
With `COc1ccc2cc3cc(C(=O)Nc4ccc5c(c4)OCO5)oc3nc2c1` the Potency was 48.3 µM (active).
In the case of `c1csc(CNc2ncnc3nc[nH]c23)c1`, the Potency is reported as “inactive”.
For `COc1ccc(NC(=S)N2CCC(Cc3ccccc3)CC2)cc1OC`, the Potency was 46.5 µM (active).
For `O=C(CSc1ccc(-c2cccnc2)nn1)Nc1ccccc1C(F)(F)F`, the Potency was 12.4 µM (active).
For `N#Cc1cccc(NC(=O)Cn2c3[n+](c4ccc(C(F)(F)F)cc42)CCCCC3)c1`, the Potency was 19.9 µM (active).
In the case of `CC1=Nc2cc(C(=O)N3CCCC3)ccc2Sc2ccc(C)cc21`, the fraction of growth remaining is reported as 0.151 (active).
With `CCC(=O)OC1C(N(C)C)CC(C)O[C@H]1O[C@H]1[C@H](C)[C@@H](O[C@H]2CC(OC)[C@@H](O)C(C)O2)[C@H](C)C(=O)O[C@@H](CC)[C@](C)(O)[C@@H](O)[C@H](C)C(=O)[C@@H](C)C[C@]1(C)O` (stereo partly drawn) the Potency was “inactive”.
In the case of `Clc1ccc(-c2c[n+](Cc3ccc(Cl)cc3Cl)c3n2CCCCC3)cc1`, the Potency is reported as 5.64 µM (active).
In the case of `CCOc1ccc(NC(=O)C[n+]2ccc(N(C)C)cc2)cc1`, the Potency is reported as 25.8 µM (active).
With `CCOC(=O)c1ccc2c(c1)n(CC)c(/C=C/N(C)c1ccccc1)[n+]2CC` the Potency was 1.52 µM (active).
With `COc1cccc(CN2CCN(c3nc4nonc4nc3N3CCCCC3)CC2=O)c1` the Potency was 5.55 µM (active).
With `CCCc1cc(=O)oc2cc(OC(C)C(=O)NCc3ccccn3)c(Cl)cc12` (stereo not drawn) the Potency was 16.9 µM (active).
In the case of `Cc1ccc(S(=O)(=O)Nc2ccc(C(=O)Nc3ccncc3)cc2)cc1`, the Potency is reported as 26.3 µM (active).
For `Cc1ccc(-n2c(-c3ccc(Cl)cc3)c[n+]3c2CCC3)cc1`, the Potency was 4.64 µM (active).
In the case of `CCCCN(CCCNC(=O)c1ccc(CS(=O)(=O)c2ccc(OC)cc2)o1)Cc1ccccc1`, the fraction of growth remaining is reported as 0.163 (active).
In the case of `O=C(CNC(=O)C1CCCCC1)OC(C(=O)c1ccccc1)c1ccccc1` (stereo not drawn), the Potency is reported as “inactive”.
For `COc1ccccc1N1CCN(CCC(=O)Nc2ccc(F)cc2)CC1`, the Potency was 18.3 µM (active).
In the case of `COc1ccc2c(ccc[n+]2CC(=O)c2ccccc2)c1`, the Potency is reported as 9.29 µM (active).
With `Cc1c(F)c(N2CCNC(C)C2)cc2c1c(=O)c(C(=O)O)cn2C1CC1` (stereo not drawn) the Potency was 5.98 µM (active).
With `O=C(NCc1cccnc1)c1ccc(NS(=O)(=O)c2ccccc2)cc1` the Potency was 30.9 µM (active).
For `CCOc1ccc(S(=O)(=O)Nc2cc(S(=O)(=O)N(CC)CC)ccc2N2CCCC2)cc1`, the Potency was 12.5 µM (active).
With `CC(=O)NC[C@@H]1CN(c2ccc(N3CCOCC3)c(F)c2)C(=O)O1` the Potency was “inactive”.
